Results taken from ChEMBL document CHEMBL4513216, “Probing the Open Global Health Chemical Diversity Library for Multistage-Active Starting Points for Next-Generation Antimalarials” (ACS Infect Dis, 2020).
Hit rate of the full screen: of about 69,000 compounds, about 8,600 (12%) showed an effect of 50% or more. Many of the other results were omitted from the sample, so strong results are more common in it than they were.

tested on: Plasmodium berghei; assay: Screen against P. berghei liver stage (PbLuc), transformed with Luciferase, at 10uM; assay type: functional, HepG2; conditions: tested at 10 uM

Structure (SMILES) | INHIBITION [%]
O=C(CN1CCCC(c2ncc[nH]2)C1)NCC(F)(F)F (stereo not given) | 81.2
COc1ccc(-c2nc(C)cc(SCC(N)=O)n2)cc1 | 85.5
O=C(NCC1CC1)N1CCN(Cc2ccc3c(c2)OCCO3)CC1 | 13.9
CCOCc1nc2c(c(N3CCCn4nc(C)cc4C3)n1)CCNCC2 | 34.9
CC1CCCN1Cc1cccc(C(=O)Nc2ccc3[nH]c(=O)oc3c2)c1 (stereo not given) | 74.7
Cc1ccc(CNC(C)c2nnc3n2CCCC3)o1 (stereo not given) | -4.48
CC[C@@H](C)[C@H](NC(=O)NC1CCS(=O)(=O)C1)C(=O)NCc1ccncc1 (stereo not given in full) | -41.2
CC1(C)CN(CCC(=O)NCc2cccc(Cl)c2)CC[C@]1(C)O | 24.2
COCCN1C(=O)C[C@@H]2[C@H]1CCN2C(=O)c1ccc[nH]1 | -14.4
O=C(CSc1nnc(N2CCOCC2)s1)NC(=O)Nc1ccccc1 | -1
O=C(CN(Cc1ccco1)C1CC1)N1CCCCCC1 | -8.11
COc1cccc(OCC(=O)NS(=O)(=O)c2cccnc2)c1 | -19.05
CC(C)=CCCC(C)CN1CCC(n2cc(C(C)(C)O)nn2)CC1 (stereo not given) | -94.3
Cc1noc(C2CCC3(CCN(C(=O)c4ncccn4)CC3)O2)n1 (stereo not given) | -14.2
Cn1cnc2c1CCN(c1ccnc(-c3ccccc3)n1)C2 | 61.2
CS(=O)(=O)c1cncnc1C1CCCN(C(=O)NCc2ccccc2)C1 (stereo not given) | -2.665
CSc1nnc(CNC(=O)Nc2ccccc2Br)n1C | 19.8
C1CCN(CCOC2CCNCC2)CC1 | 3.63
Cc1ccc(C2CSCCN2C(=O)NCc2cccnc2)cc1 (stereo not given) | 4.66
CCc1nc(CN2CCN(C(=O)C3(C#N)CCCCC3)CC2)cs1 | -9.37
CN(C)S(=O)(=O)N1CC[C@]2(C[C@@H](Oc3ncccc3F)CO2)C1 | 10.1
O=C(C1CCC2(CCN(CC3CCOCC3)CC2)O1)N1CCCC1 (stereo not given) | 1.34

Structure (SMILES) | INHIBITION [%]
CCC1=NN2C(=N)/C(=C/c3cccc(Cl)c3)C(=O)N=C2S1 | 37.7
O=C(CCN1CCOC(Cn2cccn2)C1)NC1CCCCC1 (stereo not given) | -107
CN(c1ncc(S(N)(=O)=O)s1)C1CCC1 | 52.2
CN(C)CC1CN(c2ncnc3ccsc23)CCO1 (stereo not given) | 30.8
Cc1nc(COc2ccc(OC3CCCCNC3=O)cc2)oc1C (stereo not given) | 64.9
CNc1nc(C)c(C(=O)N2CCCCC2CN2CCCCCC2)s1 (stereo not given) | 50
O=S(=O)(c1ccccc1N1CC(n2cccn2)C1)C(F)(F)F | 43.5
O=S(=O)(Cc1cccc(F)c1)Nc1cc(Cl)ccn1 | 11.9
Cn1ccc(NC(=O)Cc2ccccc2F)n1 | 57.1
CC(C)N1C[C@@H]2CN(C(=O)NCc3ccccc3)CCC[C@]2(C(=O)O)C1 | 34.6
Cc1nc(N2CCN(c3ccccc3)CC2)c2c(n1)c(C)nn2C | 25.1
CCc1ccc(C(=O)N2CCC3(CCC(=O)N(CCN(C)C)C3)CC2)[nH]1 | 70.4
CC(C)c1nnc2n1CCN(C(C)c1nnc(-c3cccs3)o1)C2 (stereo not given) | 21.1
c1cncc(N2CCC3(CCCN(c4ccncc4)C3)CC2)c1 | -29
CN(C)C(=O)c1nn(C)c2c1CN(Cc1cccs1)C2 | -6.23
O=C(Nc1cc(C(F)(F)F)c[nH]c1=O)C1CCCNC1 (stereo not given) | 42.6
CCCc1n[nH]c(C2CN(C(=O)c3cc4c(s3)CCC4)CCO2)n1 (stereo not given) | 33.8
COc1ccc(-c2cnc(CN(CC(N)=O)C3CCCC3)o2)cc1 | 19.9
CN(CC(=O)Nc1ccncc1)CC1CCCN1c1cccnn1 (stereo not given) | 41.4
CS(=O)(=O)c1ccc(C(=O)NCCNc2ncccn2)cc1 | -5.07
COc1ccnc(N(C)Cc2csc(C)n2)n1 | -62.7
CCc1nc(CN(C)C(=O)C2CC(=O)N(c3cccc(O)c3)C2)no1 (stereo not given) | 10.3

Structure (SMILES) | INHIBITION [%]
COCCN1CC[C@@H]2CN(Cc3nccn3C)C[C@@H]2C1 | 28.7
OCCn1cc(CN2CCN(CCOCC(F)(F)F)CC2)cn1 | 54.9
O=C(NC1CC1)N1CCOCC2(CCN(Cc3cccs3)C2)C1 (stereo not given) | -0.371
Cc1ncc(C(=O)NC2CCN(CCOc3ccc(Br)cc3)CC2)s1 | 88.6
COc1cccc(NC(=O)N2CCC(O)(C(F)(F)F)C2)c1 (stereo not given) | 79.1
Cc1nc(NC(=O)CCc2c(C)nc3cc(O)nn3c2C)sc1C | -14.7
CC(=O)NCCc1ccc(S(=O)(=O)N(C)C(C)CC(C)C)s1 (stereo not given) | 68.2
CN(CC1(O)CCCN(c2ccccn2)C1)C(=O)CC1CCOCC1 (stereo not given) | -51.4
CN(CCO)Cc1nnc(C2CCN(C(=O)C3CCOCC3)CC2)n1C | 39.1
COc1ccc(F)cc1CN1CCCC(c2cc(C(N)=O)[nH]n2)C1 (stereo not given) | -2.42
O=C(NCCCn1cccn1)N1CCCC1c1ccsc1 (stereo not given) | 28.6
Cc1nc(CN2CCO[C@@H]3CN(Cc4nccs4)C[C@@H]3C2)cs1 | 3.69
COc1ccc(C(C)NC(=O)N2CCNC(=O)CC2)cc1F (stereo not given) | 74.8
O=C(NCc1ccccc1F)Nc1ccn(CCN2CCOCC2)n1 | 50.1
CSCc1noc(-c2ccc(C)c(N3CCNC3=O)c2)n1 | 9.52
CCS(=O)(=O)N1CCC2(CC(=O)N(c3ccc4c(c3)OCO4)C2)C1 (stereo not given) | -30.6
CN(C)c1ccc2c(c1)CN(C(=O)c1cnccn1)C2c1cnco1 (stereo not given) | 31.9
CCc1ncnc2c1CCN(Cc1cccs1)CC2 | 13.7
COCc1cn(C2CCN(Cc3ccc(Cl)s3)CC2)nn1 | 5.23
Cc1occc1C(=O)N1CCC(C(O)c2ccc(Cl)cc2)CC1 (stereo not given) | -49.3
Cc1noc(C)c1CN1CC[C@H]2OCC[C@@H](C(=O)NCC3CC3)[C@@H]2C1 | -3.83
O=C(O)c1cc(-c2ccccc2)ns1 | 45.9

Structure (SMILES) | INHIBITION [%]
CN1[C@@H]2CC[C@H]1CN(c1cc(Sc3cccs3)nc(N)n1)CC2 | 49.2
CCn1cc(CN2CCCC(COc3ccccc3F)C2)cn1 (stereo not given) | 69.3
C[C@H]1C(=O)NC[C@H]2CN(CCc3ccccc3)C[C@H]21 | -23.3
Cc1nc(C(C)C)sc1C(=O)N1CCN(C2CN3CCC2CC3)CC1 (stereo not given) | -6.91
O=C(Nc1ccc(Cl)cc1C(=O)NCCN1CCOCC1)c1ccco1 | 32.3
Cc1n[nH]c(C)c1-c1nccnc1CC1CCN(S(C)(=O)=O)C1 (stereo not given) | -3.31
Cc1cnn(C2CCCN(C(=O)Cc3n[nH]c4ccccc34)C2)c1 (stereo not given) | 33.7
Cc1nc(C)c(C(=O)N2CCCC(C(=O)c3nccn3C)C2)s1 (stereo not given) | 36.6
Cc1ncnc2c1CCN(C(=O)c1cccnc1)CC2 | -2.17
COc1cccc(C(=O)C2CCCN(c3nccc(N)n3)C2)c1 (stereo not given) | 43
CC(=O)N(C)C1CCN(C(=O)c2cccc3c2ccn3C)CC1 | 9.63
CC(C)=CCN1CCN(C(=O)C2CCS(=O)(=O)C2)CC1 (stereo not given) | 8.4
CCN1C(=O)CCCC12CCCN(C(=O)c1ccoc1C)C2 (stereo not given) | 32.1
CC(=O)N1CCOCC2(C1)CN(S(C)(=O)=O)CCO2 (stereo not given) | 18.7
Nc1nnc(C2CC(=O)N(c3ccccc3)C2)s1 (stereo not given) | 44.9
c1cnc2c(-c3nccn3C[C@@H]3CCCN4CCCC[C@H]34)cccc2c1 | 20.2
CCS(=O)(=O)N1CCc2c(CN3CCOCC3)cncc2C1 | 92.1
COc1cccc(CNCCc2cccc(C(N)=O)c2)c1 | -0.758
Cc1ccc(CNC(=O)NC(C)CCS(C)(=O)=O)cc1F (stereo not given) | -1.15
